The record followed here is PubChem BioAssay (Tox21).

A short description of assay [1]: qHTS assay for small molecules that induce genotoxicity in human embryonic kidney cells expressing luciferase-tagged ATAD5 (AID 651632). Note: nearly all actives have a fitted effect of over 15% in size. In a few lines:
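Cells were seeded at 2,000 per well, dosed with compound, and incubated 16 hr at 37C in 5% CO2. Luciferase activity was then quantified after a 30 min room-temperature incubation with Amplite.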

A short description of assay [2]: qHTS assay for small molecule agonists of the p53 signaling pathway - cell viability (AID 651633; calls by dose curve; note: nearly all actives have a fitted effect of over 30% in size; note: potency is the fitted concentration of half-maximal effect). In short, it runs like this:
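p53RE-bla cells, seeded at 4,000 per well and rested 5 h at 37 C/5% CO2, received compounds in DMSO for 16 h at 37 C. CellTiter-Glo was then added, and luminescence was read after 30 min at room temperature to gauge cytotoxicity.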

Assay [3] can be described thus: qHTS assay for small molecule disruptors of the mitochondrial membrane potential - cell viability (AID 720634; calls by dose curve;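 note: human HepG2 liver cancer cells; series mostly up to about 83 µM; nearly all actives have a fitted effect of over 20% in size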). In a few lines:
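Cytotoxicity was measured by ATP quantitation in HepG2 wells that had first been treated with compound for 1 hr and stained with m-MPI dye; CellTiter-Glo incubation was 30 min at room temperature.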

Assay [4] can be described thus: qHTS assay to test for compound auto fluorescence at 590 nm (red) in HepG2 cells (AID 720674). In a few lines:
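Intrinsic compound fluorescence in the red window (Ex/Em 540/590 nm) is measured in attached HepG2 cells exposed for 1 hr, DMSO vehicle as baseline, benchmarked to Rose Bengal sodium.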

A short description of assay [5]: qHTS assay to test for compound auto fluorescence at 535 nm (green) in HepG2 cells (AID 720675).
A short description of assay [6]: qHTS assay to test for compound auto fluorescence at 460 nm (blue) in HEK293 cells (AID 720678). In a few lines: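 Blue read-out at excitation 405 nm and emission 460 nm follows overnight compound exposure of HEK293 cells at 37C in 5% CO2. Activity is given as auto fluorescence equivalency to triamterene.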
Assay [7] is described as follows: qHTS assay to test for compound auto fluorescence at 590 nm (red) in HEK293 cells (AID 720679). In short, it runs like this:
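Red channel, Ex/Em 540/590nm; signal expressed as equivalency to Rose Bengal sodium. HEK293, 2,000 cells/well, 10% dialyzed FBS; 23 nL compound pinned after 4-5 hr attachment; overnight 37C/5% CO2 before reading.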

The nature of assay [8]: qHTS assay to test for compound auto fluorescence at 535 nm (green) in HEK293 cells (AID 720680).
A short description of assay [9]: qHTS assay to test for compound auto fluorescence at 460 nm (blue) in HEK293 cell free culture (AID 720681). In a few lines: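 Test compounds were pinned into cell-free culture medium (DMEM with 10% FBS) and fluorescence was read directly at Ex/Em 405/460 nm. Signals were expressed as fluorescence equivalents of triamterene, with DMSO vehicle as control.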
Assay [10] is described as follows: qHTS assay to test for compound auto fluorescence at 535 nm (green) in HEK293 cell free culture (AID 720682). In short, it runs like this: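 Intrinsic compound fluorescence is measured in culture medium containing 10% FBS, with excitation at 485 nm and detection at 535 nm, referenced to fluorescein.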
Assay [11] in a line: qHTS assay to test for compound auto fluorescence at 590 nm (red) in HEK293 cell free culture (AID 720683). In short, it runs like this:
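Tox21 10K library compounds were pinned into cell-free DMEM with 10% FBS and fluorescence was read at excitation 540 nm. Activity is expressed as Rose Bengal sodium equivalency.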

Assay [12] in a line: qHTS assay to test for compound auto fluorescence at 590 nm (red) in HepG2 cell free culture (AID 720684). In a few lines:
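Readout: intrinsic compound fluorescence at 590 nm emission after 540 nm excitation, scaled to Rose Bengal sodium. Matrix was cell-free MEM with 10% FBS; DMSO vehicle wells served as control.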

Assay [13] is described as follows: qHTS assay to test for compound auto fluorescence at 535 nm (green) in HepG2 cell free culture (AID 720686).
The nature of assay [14]: qHTS assay to test for compound auto fluorescence at 460 nm (blue) in HepG2 cells (AID 720687). In short, it runs like this: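 Cells (2,000/well in MEM with 10% FBS) attached overnight at 37 C, then were exposed to compound or DMSO for 1 hr at 37 C, 5% CO2. Fluorescence read at Ex/Em 405/460 nm, expressed as triamterene-equivalent signal.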
Assay [15] concerns the target Glucocorticoid receptor (Homo sapiens) (UniProt P04150). Description: qHTS assay to identify small molecule agonists of the glucocorticoid receptor (GR) signaling pathway (AID 720691; active = well fitted activation curve with a large enough effect in the signal ratio in the repeat runs, not every such curve was filed as active; the % refers to the signal ratio). In a few lines: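 Steps: seed GR-bla HeLa cells, incubate 4 h at 37 C/5% CO2; pin-transfer DMSO-dissolved compounds; incubate 18 h at 37 C; add LiveBLAzer B/G FRET substrate; after 2 h at room temperature, measure fluorescence.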

Assay [16] shares this target. Description: qHTS assay to identify small molecule antagonists of the glucocorticoid receptor (GR) signaling pathway (AID 720692; active = well fitted inhibition curve with a large enough effect in the signal ratio in the repeat runs, not every such curve was filed as active; the % refers to the signal ratio; note: potency is the fitted concentration of half-maximal effect). In short, it runs like this:
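Antagonism was scored as loss of dexamethasone-driven (5 nM final) reporter signal in HeLa cells bearing a glucocorticoid response element–beta-lactamase construct, after 18 h compound exposure at 37 C and 2 h FRET substrate loading.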

Assay [17] in a line: qHTS assay for small molecule disruptors of the mitochondrial membrane potential (AID 720635). Note: potency is the fitted concentration of half-maximal effect. In a few lines: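 HepG2 cells (2,000/well) attached overnight at 37C, then took compound for 1 hr at 37C, 5% CO2. Mito-MPS dye was added for 30 min; fluorescence was read at 490/535 nm (monomers) and 540/590 nm (aggregates).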
The nature of assay [18]: qHTS assay to test for compound auto fluorescence at 460 nm (blue) in HepG2 cell free culture (AID 720685). In short, it runs like this: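 Cell-free plates of MEM plus 10% FBS received 23 nL compound or DMSO vehicle; blue-channel (405/460 nm) intensity scored against triamterene as reference fluorophore.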
A short description of assay [19]: qHTS assay for small molecules that induce genotoxicity in human embryonic kidney cells expressing luciferase-tagged ATAD5 - cell viability (AID 651634; calls by dose curve; note: nearly all actives have a fitted effect of over 25% in size). In a few lines: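 Cells (HEK293T, luciferase-tagged ATAD5) are seeded at 2,000 per well, dosed with compound or DMSO vehicle, and incubated 15.5 hr at 37C and 5% CO2. CellTiter-Fluor is added for 30 min before fluorescence is measured.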

A number with no mark means an inactive call. Records with an inconclusive call do not appear. The source made the active and inactive calls. Unless noted, calls come from the whole dose curve; as a rule, active = well fitted curve in the direction sought with a large enough effect in the repeat runs; inconclusive = weak or mixed curves; inactive = no such curve, though single readings can be large; an effect the other way counts as inactive or inconclusive.
% is set by controls: 0 for no effect and ±100 for the full control effect.

Sequence of Glucocorticoid receptor (Homo sapiens) (P04150 whole entry, looked up): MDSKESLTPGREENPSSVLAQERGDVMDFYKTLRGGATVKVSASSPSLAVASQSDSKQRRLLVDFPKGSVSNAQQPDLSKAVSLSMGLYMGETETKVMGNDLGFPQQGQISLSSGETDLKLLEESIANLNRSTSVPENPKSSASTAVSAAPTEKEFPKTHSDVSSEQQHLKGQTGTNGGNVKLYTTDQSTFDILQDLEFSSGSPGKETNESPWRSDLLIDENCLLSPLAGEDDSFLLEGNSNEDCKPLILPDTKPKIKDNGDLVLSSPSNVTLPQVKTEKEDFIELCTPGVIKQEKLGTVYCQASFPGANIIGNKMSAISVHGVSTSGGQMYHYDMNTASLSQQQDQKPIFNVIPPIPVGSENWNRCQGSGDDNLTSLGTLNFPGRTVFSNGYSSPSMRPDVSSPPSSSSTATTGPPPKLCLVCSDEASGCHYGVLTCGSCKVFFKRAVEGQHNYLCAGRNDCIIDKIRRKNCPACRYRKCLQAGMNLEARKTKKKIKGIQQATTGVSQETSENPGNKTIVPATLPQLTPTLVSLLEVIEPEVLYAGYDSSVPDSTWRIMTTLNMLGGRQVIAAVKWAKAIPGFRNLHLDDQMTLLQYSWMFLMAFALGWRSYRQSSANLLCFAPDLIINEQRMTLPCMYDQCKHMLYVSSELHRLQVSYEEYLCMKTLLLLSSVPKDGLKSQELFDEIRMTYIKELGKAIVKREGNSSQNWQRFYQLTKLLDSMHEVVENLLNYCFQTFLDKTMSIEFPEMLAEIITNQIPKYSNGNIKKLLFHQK

Consider `COC(=O)CSc1cc(N=c2sc(=O)n3n2CCCC3)c(F)cc1Cl`, for which the Potency result in assay [1], in assay [2], in [3], in [6], in assay [9] and in assay [14] was “inactive” each time. Also, the Potency result in assay [15] and in assay [16] was “inactive” throughout. Also, the call in assay [4], in assay [5], in [7], in assay [8], in assay [10] and in assay [11] was inactive. Moreover, the call in assay [12] and in assay [13] was inactive.

Turning to `CCOC(=O)C1=C(C)NC(C)=C(C(=O)OC)C1c1cccc([N+](=O)[O-])c1` (centres undefined), the Potency entry in assay [1], in assay [2], in assay [6], in assay [9], in assay [18] and in assay [14] was “inactive” each time. Further, the Potency in assay [17] is 26.6 µM (active). The compound was classed as inactive in [4], in assay [5], in [7], in assay [8], in assay [10] and in assay [11]. In addition, the compound was called inactive in assay [12].

On to `O=[N+]([O-])c1cccc(Cl)c1Cl`, for which the Potency entry in assay [1], in [19], in assay [3], in assay [17], in assay [6] and in assay [9] was “inactive” throughout. For the same compound, the Potency entry in [18], in [14] and in [15] was “inactive” throughout. The compound was classed as inactive in assay [4], in [5], in [7], in assay [8], in [10] and in [11]. Besides, the outcome in assay [12] and in assay [13] was inactive.

For the compound `CN1CCN(C2=Nc3cc(Cl)ccc3Nc3ccccc32)CC1`, the Potency entry in assay [1], in assay [2], in assay [3], in assay [9], in [18] and in assay [14] was “inactive” in each case. Also, the Potency result in assay [15] was “inactive”. Also, the compound was classed as inactive in [4], in assay [5], in assay [7], in assay [8], in assay [10] and in assay [12].

For `COCCCCCCCCOCCC[Si](C)(O[Si](C)(C)C)O[Si](C)(C)C`, the Potency entry in assay [1], in assay [2], in assay [6] and in assay [14] was “inactive” throughout. Also, the Potency in [17] is 4.86 µM (active). The result in [4], in assay [5], in [8], in [12] and in [13] was inactive.

`OC(CCN1CCCCC1)(c1ccccc1)C1CCCCC1` (centres undefined): the Potency entry in assay [1], in [19], in assay [3], in assay [6], in [18] and in assay [14] was “inactive” throughout. Besides, the outcome in assay [4], in assay [7], in assay [10], in [12] and in assay [13] was inactive.

Take `CN1CCC(OC(c2ccccc2)c2ccccc2)CC1`: the Potency entry in assay [1], in assay [2], in [3], in assay [15] and in assay [16] was “inactive” throughout. The fluorescence, relative to Rose Bengal in assay [4] was -0.513% [at 18.6 µM]. In assay [6], the fluorescence, % of triamterene was -0.105% [at 18.6 µM]. Besides, the fluorescence, % of fluorescent control in [7] was 0.0005% [at 18.6 µM]; in assay [9], -0.231% [at 18.6 µM]; in assay [18] it was -0.163% [at 18.6 µM]; in assay [14], -0.0097% [at 18.6 µM]. The fluorescence, % of fluorescein in assay [8] was -0.132% [at 18.6 µM]. For the same compound, in [10], the activity change was -0.251% [at 18.6 µM]. Moreover, in assay [12], the fluorescence, % of Rose Bengal is 0.0772% [at 18.6 µM].

As to `O=S1(=O)c2cccc3cccc(c23)N1CCCN1CCN(c2ccc(F)cc2)CC1`, the Potency result in [1], in assay [2], in [3], in assay [14], in assay [15] and in assay [16] was “inactive” throughout. Besides, the compound was classed as inactive in [4], in assay [7], in assay [8], in assay [11], in assay [12] and in [13].

With `CC(Cc1cccc(C(F)(F)F)c1)NCCOC(=O)c1ccccc1` (centres undefined), the Potency result in assay [1], in assay [3], in assay [6], in assay [14] and in assay [16] was “inactive” each time. The compound was called inactive in [4], in [5], in [7], in assay [11], in [12] and in assay [13].

With `C=CC(=O)OCC(C)OCC(C)OCC(C)OC(=O)C=C` (centres undefined), the Potency in assay [2] is 24.3 µM (active); in assay [16] it was 43.6 µM (active). The Potency result in assay [3], in assay [6], in assay [18], in [14] and in [15] was “inactive” throughout. For the same compound, the compound was classed as inactive in [4], in assay [7], in [8], in [11], in [12] and in assay [13].

With `CC(=O)SCc1ccco1`, the Potency result in [1], in [2], in assay [3], in [17], in assay [9] and in assay [18] was “inactive” each time. The Potency entry in [14], in [15] and in assay [16] was “inactive” throughout. In addition, the call in assay [4], in assay [5], in assay [7], in assay [8], in [10] and in [11] was inactive. The compound was classed as inactive in assay [12] and in [13].

For the compound `CCOC(=O)[C@H](CCc1ccccc1)N[C@H]1CCc2ccccc2N(CC(=O)O)C1=O`, the Potency result in assay [1], in assay [2], in assay [3] and in [18] was “inactive” throughout. Besides, the compound was called inactive in assay [4], in [5], in assay [7], in assay [10], in [11] and in assay [12]. Further, the outcome in [13] was inactive.

Regarding `CCCCCOC(=O)COc1cc(N2C(=O)C3=C(CCCC3)C2=O)c(F)cc1Cl`, the Potency result in assay [1], in [19], in assay [3], in assay [6], in assay [9] and in [18] was “inactive” throughout. Moreover, the Potency result in assay [14], in [15] and in assay [16] was “inactive” throughout. Besides, the compound was called inactive in assay [4], in assay [5], in assay [7], in [10], in [11] and in assay [12].
